From PubChem BioAssay (NCATS)
Values joined by “and” are separate entries in the source; they are usually repeats but may differ in a detail not shown here. Equal entries are not always repeated. Records with an inconclusive call do not appear. Some structures have more than one record in an assay (separate samples or runs), and their calls can disagree. Active and inactive are the calls of the source. Unless noted, calls follow the shape of the full dose curve. Numbered stars: 1 amine (or outer) side, 2 acyl side, 3 side chain; on linkers, the order of the positions; unused ones are H or OH. Bridge positions count the residues as written; N and C are the ends. Square brackets hold non-standard residues; d marks the D form. Peptide text beside a SMILES is read from it. I, II: the chains in the order shown. Actinocin(9to1) = Cc1c2oc3c(C)ccc(C(=O)[*:1])c3nc-2c(C(=O)[*:2])c(N)c1=O; NMeV = CN[CH](C(=O)O)C(C)C; Sar = CNCC(=O)O

Key:
[1] = molecular target: Alpha-galactosidase (Coffea arabica) (UniProt Q42656); assay: Counterscreen for Glucocerebrosidase Inhibitors: qHTS Assay for Coffee Bean alpha-Galactosidase at pH 4.5 (AID 957; active = well fitted curve in the direction sought with a large enough effect; an effect the other way counts as inactive or inconclusive;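 also: plate controls were enzyme alone for no effect and no enzyme for full effect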)
Outline: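 Green coffee bean enzyme (2 nM final) was incubated with compounds (0.7 nM to 77 uM) and 4-methylumbelliferyl alpha-D-galactopyranoside (80 uM final) in 50 mM citric acid, 0.005% Tween-20, pH 4.5, 20 min at room temperature; AC50 from Hill fits.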

[2] = molecular target: Alpha-galactosidase (Coffea arabica) (UniProt Q42656); assay: Counterscreen for Glucocerebrosidase Inhibitors: qHTS Assay for Coffee Bean alpha-Galactosidase at pH 5.9 (AID 998; active = well fitted curve in the direction sought with a large enough effect; an effect the other way counts as inactive or inconclusive;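 also: plate controls were uninhibited enzyme for no effect and no-enzyme basal signal for full effect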)
Outline: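 Green coffee bean enzyme (2 nM) with 4-methylumbelliferyl alpha-D-galactopyranoside (80 uM) in 50 mM citric acid, 0.005% Tween-20, pH 5.9, 20 min at room temperature; compounds 0.7 nM–77 uM. Stopped at pH 10, fluorescence Ex365/Em440; Hill-fit AC50.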

[3] = Validation screen for inhibitors of Lassa infection (AID 463096); also: % is scaled to controls: 0 for no effect and ±100 for the full control effect
[4] = Inducers of the Endoplasmic Reticulum Stress Response (ERSR) in human glioma: Validation (AID 504836; active = well fitted curve in the direction sought with a large enough effect; an effect the other way counts as inactive or inconclusive; also: 0% is about no effect)
Outline: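 Stably transfected U87-MG glioma cells carrying a GRP78-based luciferase sensor; 16 h compound incubation. Luminescence end-point read 10 min after Bright-Glo addition at room temperature.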

[5] = qHTS for Inhibitors of the Functional Ribonucleoprotein Complex (vRNP) of Lassa (LASV) Arenavirus: LASV Primary Screen - GLuc reporter signal (AID 1347082; calls by dose curve; tested in HEK293 reporter line; also: nearly all actives have a fitted effect of over 60% in size; also: potency is read from the fitted curve at half-maximal effect; as to activity change, negative = inhibition: % is scaled to controls: 0 for no effect and ±100 for the full control effect)
[6] = qHTS for Inhibitors of the Functional Ribonucleoprotein Complex (vRNP) of Lassa (LASV) Arenavirus: Viability assay - alamar blue signal for LASV Primary Screen (AID 1347083; calls by dose curve; tested in HEK293 reporter line; also: nearly all actives have a fitted effect of over 80% in size; also: potency is read from the fitted curve at half-maximal effect)
[7] = qHTS for Inhibitors of the Functional Ribonucleoprotein Complex (vRNP) of Lymphocytic Choriomeningitis Arenaviruses (LCMV): Viability assay - alamar blue signal for LCMV Primary Screen (AID 1347085; calls by dose curve; tested in HEK293 reporter line; also: nearly all actives have a fitted effect of over 80% in size; also: potency is read from the fitted curve at half-maximal effect)
[8] = molecular target: Nucleoprotein (Lymphocytic choriomeningitis virus (strain Armstrong)) (UniProt P09992); assay: qHTS for Inhibitors of the Functional Ribonucleoprotein Complex (vRNP) of Lymphocytic Choriomeningitis Arenaviruses (LCMV): LCMV Primary Screen - GLuc reporter signal (AID 1347086); also: nearly all actives have a fitted effect of over 70% in size; also: potency is read from the fitted curve at half-maximal effect; as to activity change, negative = inhibition: % is scaled to controls: 0 for no effect and ±100 for the full control effect
[9] = Cytotoxicity counterscreen for inhibitors of SARS-CoV-2 cell entry (AID 1645845); also: % is scaled to controls: 0 for no effect and ±100 for the full control effect; nearly all actives have a fitted effect of over 50% in size
Outline: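 HEK293-ACE2 cells (Expi293F stably expressing human ACE2) seeded overnight, then compound for 1 h plus 48 h at 37C. Viability as ATP content by luminescence; normalized to wells with cells and media-only wells.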

[10] = Primary qHTS to identify inhibitors of SARS-CoV-2 cell entry (AID 1645846); details: activity change, negative = inhibition: at 57.1 µM (top of the series) unless noted; also: nearly all actives have a fitted effect of over 45% in size; also: potency is read from the fitted curve at half-maximal effect
Outline: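 Using luciferase-reporting pseudoviruses carrying Wuhan-Hu-1 spike, the screen tracks entry into stably ACE2-expressing cells over 48 hr. Activity is expressed relative to spike particles versus particles lacking any fusion protein.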

[11] = Cell Viability - BJ (AID 421); details: BJ fibroblast viability, qHTS;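 also: potency is read from the fitted curve at half-maximal effect; cells exposed to compound for 40 hours at 37 °C before readout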
Outline: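 Cytotoxicity in human BJ foreskin fibroblasts is scored as loss of cellular ATP after a 40-hour exposure, measured by luciferase luminescence. Controls are DMSO and 100 uM tamoxifen.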

[12] = Cell Viability - Hek293 (AID 427;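 active = compounds whose dose-response curve shows a full or clear partial loss of cell viability, called from curve shape rather than a numeric limit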;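 also: potency is read from the fitted curve at half-maximal effect; cells exposed to compound for 40 hours at 37 °C before reading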); details: qHTS
Outline: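 qHTS, human embryonic kidney (adenovirus-transformed) cells; 40 hr cpd, 37 °C; CellTiter-Glo ATP luminescence. Norm: DMSO = 0, 100 uM tamoxifen = 100% inhibition. Hill-fit AC50.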

[13] = MultiTox-Fluor Cytotoxicity Assay - LYMP1-003 - Dead Cells (AID 961; active = well fitted curve in the direction sought with a large enough effect; an effect the other way counts as inactive or inconclusive; also: nearly all actives have a fitted effect of over 70% in size; also: potency is read from the fitted curve at half-maximal effect)
Outline: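 LYMP1-003 lymphoblastoid, 2500 cells/well, 5 hr settle then 16 hr cpd at 37 C; MultiTox-Fluor reagent 60 min RT; Ex/Em 485/520 dead-cell signal; norm. DMSO = 0%, 15 uM tetraoctylammonium bromide = 100%; Hill AC50.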

[14] = qHTS assay for small molecule agonists of the antioxidant response element (ARE) signaling pathway (AID 651741; active = well fitted activation curve with a large enough effect in the signal ratio; the % refers to the signal ratio; also: potency is read from the fitted curve at half-maximal effect; as to activation: % of control where 0% means no effect)
Outline: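 HepG2 ARE-bla cells plated at 2,000 cells/well and incubated 5 h at 37 C/5% CO2 received 23 nL compound in DMSO. After 16 h at 37 C, LiveBLAzer B/G FRET substrate was applied for 2 h at room temperature and fluorescence read.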

[15] = qHTS assay for small molecule agonists of the antioxidant response element (ARE) signaling pathway measured by Nrf2-dependant transcriptional activity - cell viability counter screen (AID 720653; active = well fitted curve in the direction sought with a large enough effect in the repeat runs; an effect the other way counts as inactive or inconclusive; also: % is scaled to controls: 0 for no effect and ±100 for the full control effect); details: ARE-bla HepG2 viability, CellTiter-Glo ATP luminescence, 16 h; max response: stronger effect = lower value
Outline: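 ARE-bla HepG2 cells treated with compounds for 16 h at 37C; this counter screen measures viability as intracellular ATP by CellTiter-Glo luminescence after 30 min at room temperature.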

[16] = molecular target: M-phase phosphoprotein 8 (Homo sapiens) (UniProt Q99549); assay: qHTS Validation Assay for Inhibitors for MPP8 Chromodomain Interactions with Methylated Histone Tails (AID 488949; active = well fitted curve in the direction sought with a large enough effect; an effect the other way counts as inactive or inconclusive; also: nearly all actives have a fitted effect of over 55% in size; also: potency is read from the fitted curve at half-maximal effect)
Outline: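 Chemiluminescent proximity assay: histidine-tag capture via nickel acceptor beads, biotin peptide via streptavidin donor beads. Protein and peptide each at 50 nM, pH 7.4, with 30 min incubations at room temperature for complex formation, compound exposure and bead binding.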

[17] = molecular target: Cytochrome P450 3A4 (Homo sapiens) (UniProt P08684); assay: qHTS Assay for Activators of Cytochrome P450 3A4 (AID 885; active = well fitted curve in the direction sought with a large enough effect; an effect the other way counts as inactive or inconclusive; also: nearly all actives have a fitted effect of over 65% in size)
Outline: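 Steps: enzyme/substrate mix dispensed; compound added, 10 min RT; NADPH regeneration solution added, 60 min RT; luciferin detection buffer stops reaction; 20 min later luminescence measured.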

[18] = molecular target: Bile acid receptor (Homo sapiens) (UniProt Q96RI1); assay: qHTS assay for small molecule agonists of farnesoid X receptor signaling (AID 588527); details: HEK293T FXR-UAS-bla, beta-lactamase ratio, 16 h; activation: stronger effect = higher value;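 also: 0% = vehicle basal and 100% = reference agonist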
Outline: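 Read-out: beta-lactamase reporter fluorescence with CCF4 substrate in GeneBLAzer FXR-UAS-bla HEK293T cells, after 16 h compound exposure at 37 C. Response scaled between DMSO basal (0%) and chenodeoxycholic acid at 100 uM (100%).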

Nucleoprotein (Lymphocytic choriomeningitis virus (strain Armstrong)), sequence (P09992 whole entry, looked up): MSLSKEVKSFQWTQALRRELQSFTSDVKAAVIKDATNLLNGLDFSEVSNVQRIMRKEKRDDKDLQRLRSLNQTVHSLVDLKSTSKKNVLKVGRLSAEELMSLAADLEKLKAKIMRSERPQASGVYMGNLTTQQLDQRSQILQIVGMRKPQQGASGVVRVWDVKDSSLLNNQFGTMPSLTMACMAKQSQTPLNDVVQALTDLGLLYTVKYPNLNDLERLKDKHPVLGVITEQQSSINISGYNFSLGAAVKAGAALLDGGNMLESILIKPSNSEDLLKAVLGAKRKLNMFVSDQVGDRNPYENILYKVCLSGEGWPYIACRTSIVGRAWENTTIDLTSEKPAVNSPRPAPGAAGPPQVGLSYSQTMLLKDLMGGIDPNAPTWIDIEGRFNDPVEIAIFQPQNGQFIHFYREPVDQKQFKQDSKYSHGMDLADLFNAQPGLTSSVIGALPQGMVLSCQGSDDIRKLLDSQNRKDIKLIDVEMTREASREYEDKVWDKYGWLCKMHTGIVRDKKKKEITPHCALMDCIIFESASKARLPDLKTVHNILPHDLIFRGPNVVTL
Alpha-galactosidase (Coffea arabica), sequence (Q42656 whole entry, looked up): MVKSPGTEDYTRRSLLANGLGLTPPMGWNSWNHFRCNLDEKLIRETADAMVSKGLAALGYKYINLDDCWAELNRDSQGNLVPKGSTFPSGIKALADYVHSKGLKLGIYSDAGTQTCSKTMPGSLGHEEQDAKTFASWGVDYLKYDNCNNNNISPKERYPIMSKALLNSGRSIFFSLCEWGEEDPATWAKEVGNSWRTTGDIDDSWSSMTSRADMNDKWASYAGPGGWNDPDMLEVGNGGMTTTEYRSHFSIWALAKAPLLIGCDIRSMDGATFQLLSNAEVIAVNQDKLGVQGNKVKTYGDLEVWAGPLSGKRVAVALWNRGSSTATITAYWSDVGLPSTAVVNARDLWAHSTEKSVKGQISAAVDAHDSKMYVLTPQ
Cytochrome P450 3A4 (Homo sapiens), sequence (P08684 whole entry, looked up): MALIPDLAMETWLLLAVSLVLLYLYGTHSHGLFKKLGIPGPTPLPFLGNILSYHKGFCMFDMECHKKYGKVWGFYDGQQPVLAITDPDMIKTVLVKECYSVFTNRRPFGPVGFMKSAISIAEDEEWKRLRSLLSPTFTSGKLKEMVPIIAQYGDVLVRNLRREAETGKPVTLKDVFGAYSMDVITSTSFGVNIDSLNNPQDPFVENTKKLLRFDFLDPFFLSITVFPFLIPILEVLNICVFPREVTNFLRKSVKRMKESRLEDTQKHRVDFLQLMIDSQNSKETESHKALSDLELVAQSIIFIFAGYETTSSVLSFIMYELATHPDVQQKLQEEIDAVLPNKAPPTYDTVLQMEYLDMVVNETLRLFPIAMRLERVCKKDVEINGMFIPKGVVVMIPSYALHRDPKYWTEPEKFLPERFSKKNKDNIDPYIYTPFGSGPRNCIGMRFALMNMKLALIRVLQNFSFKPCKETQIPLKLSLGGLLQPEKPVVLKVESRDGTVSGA
M-phase phosphoprotein 8 (Homo sapiens), sequence (Q99549 whole entry, looked up): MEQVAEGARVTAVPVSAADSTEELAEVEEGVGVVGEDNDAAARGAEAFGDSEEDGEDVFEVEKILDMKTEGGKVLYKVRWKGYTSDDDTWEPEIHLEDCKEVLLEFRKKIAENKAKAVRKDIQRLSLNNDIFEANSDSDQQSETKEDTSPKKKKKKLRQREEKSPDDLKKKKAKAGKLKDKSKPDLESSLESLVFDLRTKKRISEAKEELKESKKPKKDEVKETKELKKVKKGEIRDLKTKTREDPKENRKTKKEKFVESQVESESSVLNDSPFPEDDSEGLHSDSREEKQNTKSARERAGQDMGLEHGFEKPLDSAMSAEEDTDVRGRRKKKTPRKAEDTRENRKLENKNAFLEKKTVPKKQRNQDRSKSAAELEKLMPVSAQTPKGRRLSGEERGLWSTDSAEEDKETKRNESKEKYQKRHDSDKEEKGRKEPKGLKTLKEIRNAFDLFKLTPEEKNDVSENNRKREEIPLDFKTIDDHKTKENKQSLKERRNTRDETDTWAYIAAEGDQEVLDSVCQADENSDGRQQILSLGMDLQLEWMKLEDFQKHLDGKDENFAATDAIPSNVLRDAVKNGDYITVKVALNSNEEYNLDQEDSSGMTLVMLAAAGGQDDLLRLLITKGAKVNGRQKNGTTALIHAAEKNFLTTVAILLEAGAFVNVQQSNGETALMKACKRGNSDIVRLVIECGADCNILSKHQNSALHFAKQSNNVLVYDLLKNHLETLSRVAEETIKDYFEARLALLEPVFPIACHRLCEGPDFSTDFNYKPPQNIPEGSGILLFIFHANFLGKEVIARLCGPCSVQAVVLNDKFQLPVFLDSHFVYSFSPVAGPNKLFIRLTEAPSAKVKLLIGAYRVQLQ
Bile acid receptor (Homo sapiens), sequence (Q96RI1 whole entry, looked up): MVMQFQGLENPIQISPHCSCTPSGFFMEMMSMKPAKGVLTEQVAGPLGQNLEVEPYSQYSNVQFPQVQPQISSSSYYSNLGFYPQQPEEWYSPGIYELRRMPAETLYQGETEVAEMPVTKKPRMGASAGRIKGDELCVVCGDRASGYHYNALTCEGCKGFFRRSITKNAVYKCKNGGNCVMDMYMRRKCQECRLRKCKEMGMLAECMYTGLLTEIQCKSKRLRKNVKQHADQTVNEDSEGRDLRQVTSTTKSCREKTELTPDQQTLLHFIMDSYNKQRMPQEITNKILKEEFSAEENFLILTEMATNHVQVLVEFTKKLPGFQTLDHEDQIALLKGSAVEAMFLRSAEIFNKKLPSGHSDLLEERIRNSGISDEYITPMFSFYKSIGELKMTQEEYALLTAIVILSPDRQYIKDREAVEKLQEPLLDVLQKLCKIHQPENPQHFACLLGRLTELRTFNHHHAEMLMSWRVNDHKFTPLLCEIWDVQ

N#C/C(=C\c1ccc(O)c(O)c1)C(=O)NCc1ccccc1
inactive: outcome [1] | outcome [2] | Potency [3] | outcome [4] | Potency [5] | Potency [6] | Potency [7] | Potency [8] | Potency [9]

CC(C)N(CCC(=O)c1ccc2ccccc2c1)Cc1ccccc1
inactive: outcome [1] | outcome [2] | outcome [4] | Potency [5] | Potency [6] | Potency [7] | Potency [8] | Potency [9]

CNC(=O)Nc1ccc(-c2nc(N3CC4CCC(C3)O4)c3cnn(C4CCC5(CC4)OCCO5)c3n2)cc1
active: Potency [5] 0.0153 µM | Potency [6] 0.0049 µM | Potency [7] 0.0153 µM | Potency [8] 0.0273 µM
-83.7%: activity change, negative = inhibition [10]

COc1c(N2C[C@@H]3CCCN[C@H]3C2)c(F)cc2c(=O)c(C(=O)O)cn(C3CC3)c12
2.05%: activity change, negative = inhibition [10]
inactive: Potency [5] | Potency [6] | Potency [7] | Potency [8]

CC(=O)/C(C)=N/O
inactive: Potency [3] | Potency [5] | Potency [6] | Potency [7] | Potency [8]

CC(=O)/C=C/c1ccccc1
inactive: Potency [11] > 92 µM | Potency [12] > 92 µM | Potency [13] | Potency [14] | max response [15] -6.98% | Potency [5] | Potency [6] | Potency [7] | Potency [8]

c1ccc2c(c1)-c1cccc3cccc-2c13
inactive: Potency [11] > 92 µM | Potency [12] > 92 µM | Potency [13] | max response [15] -12% and 0.837% | Potency [5] | Potency [6] | Potency [7] | Potency [8]
inactive and 30.6 µM (active): Potency [14]

Oc1ccccc1Cl
inactive: Potency [11] > 92 µM | Potency [12] > 92 µM | Potency [13] | Potency [14] | max response [15] -1.76% | Potency [5] | Potency [6] | Potency [7] | Potency [8]

CCNC(=O)[C@H]1O[C@@H](n2cnc3c(N)nc(NCCc4ccc(CCC(=O)O)cc4)nc32)[C@H](O)[C@@H]1O
inactive: outcome [4] | Potency [5] | Potency [6] | Potency [7] | Potency [8] | Potency [10]

NO
inactive: outcome [1] | outcome [2] | Potency [3] | outcome [4] | Potency [5] | Potency [6] | Potency [7] | Potency [8]

COC1=CC(=O)OC(CCc2ccc3c(c2)OCO3)C1 (stereo not given)
inactive: Potency [11] > 92 µM | Potency [12] > 92 µM | Potency [13] | Potency [14] | max response [15] -4.13% | Potency [5] | Potency [6] | Potency [7] | Potency [8]

COc1cc([C@@H]2c3cc4c(cc3[C@H](O)C3COC(=O)[C@@H]32)OCO4)cc(OC)c1OC (stereo not given in full)
inactive: Potency [3] | Potency [16] | outcome [4] | Potency [5] | Potency [6] | Potency [7] | Potency [8]

CC(C)[C@H](CO)Nc1nc(Nc2cccc(Cl)c2)c2ncn(C(C)C)c2n1
active: Potency [10] 7.94 µM
inactive: Potency [17] | Potency [5] | Potency [6] | Potency [7] | Potency [8]

CC(C)NC[C@H](O)COc1cccc2[nH]ccc12
inactive: outcome [1] | outcome [2] | Potency [3] | outcome [4] | Potency [5] | Potency [6] | Potency [7] | Potency [8]

C=C/C(C)=C/[C@@]1(C)SC(=O)C(C)=C1O
inactive: Potency [3] | Potency [5] | Potency [6] | Potency [7] | Potency [8]

CCNC(=O)[C@H]1O[C@@H](n2cnc3c(N)nc(NCCc4ccc(CCC(=O)O)cc4)nc32)[C@H](O)[C@H]1O
inactive: Potency [3] | Potency [5] | Potency [6] | Potency [7] | Potency [8]

O=C(/C=C/c1ccc(O)c(O)c1)OCCc1ccccc1
inactive: Potency [3] | Potency [5] | Potency [6] | Potency [7] | Potency [8]

Cc1c2oc3c(C)ccc(C(=O)NC4C(=O)NC(C(C)C)C(=O)N5CCCC5C(=O)N(C)CC(=O)N(C)C(C(C)C)C(=O)OC4C)c3nc-2c(C(=O)NC2C(=O)NC(C(C)C)C(=O)N3CCCC3C(=O)N(C)CC(=O)N(C)C(C(C)C)C(=O)OC2C)c(N)c1=O (stereo not given) (I: TVP[Sar][NMeV] / II: TVP[Sar][NMeV]; ester I:1-I:C, II:1-II:C; linker I:N-II:N via Actinocin(9to1); configuration not given here)
inactive: Potency [5] | Potency [6] | Potency [7] | Potency [8]
-91.5% [at 27.1 µM]: activity change, negative = inhibition [10]

CC(C)COC(=O)c1ccccc1C(=O)OCC(C)C
inactive: Potency [11] > 92 µM | Potency [12] > 92 µM | Potency [13] | activation [18] -1.69% | max response [15] 7.97% | Potency [5] | Potency [6] | Potency [7] | Potency [8]

Cc1ccccc1C(=O)c1ccc(Nc2ccc(Br)cc2N)cc1Cl
inactive: Potency [5] | Potency [6] | Potency [7] | Potency [8]

NC1CCN(O)C1=O (stereo not given)
inactive: Potency [3] | Potency [5] | Potency [6] | Potency [7] | Potency [8]

Oc1cc(O)cc(/C=C/c2ccc(O)c(O)c2)c1
-97.4%: activity change, negative = inhibition [10]
inactive: Potency [3] | outcome [4] | Potency [5] | Potency [6] | Potency [7] | Potency [8]

Oc1ccccc1O
active: Potency [13] 12.6 µM | Potency [16] 79.4 µM | Potency [14] 29.8 µM
inactive: Potency [17] | outcome [1] | outcome [2] | Potency [3] | outcome [4] | Potency [5] | Potency [6] | Potency [7] | Potency [8]

CC[C@H](CC#N)OC(=O)N[C@@H](C)c1cccc(NC(=O)Nc2ccc(-c3cnco3)c(OC)c2)c1
-97.5%: activity change, negative = inhibition [10]
active: Potency [5] 1.53 µM | Potency [6] 0.769 µM | Potency [7] 0.968 µM | Potency [8] 0.769 µM
